Assay results published in PubChem BioAssay (NCI).
This is part of a sample that, as a whole, favours compounds with a hit. Of some 79,000 tested, about 15% had one in any assay. The source made the active and inactive calls. No stated cut-off is given here; in the data, active means growth inhibition above about 70%; inactive means the rest.

Tests used:
[1] = NCI Yeast Anticancer Drug Screen. Data for the rad50 strain (AID 155);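 further: 0% = growth of vehicle-only cultures of the same strain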; conditions: S. cerevisiae rad50 strain growth inhibition, active compounds read high
How it was run: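 Relative growth inhibition (compound vs vehicle) was measured in yeast with a defined repair-gene alteration.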

[2] = NCI Yeast Anticancer Drug Screen. Data for the mec2-1 strain (AID 157); conditions: S. cerevisiae mec2-1 strain, active compounds read high
How it was run: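 Growth inhibition is read against vehicle-treated controls after compound exposure of the mec2-1 yeast strain, which is defective in DNA damage repair or cell cycle control.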

[3] = NCI Yeast Anticancer Drug Screen. Data for the sgs1 mgt1 strain (AID 161);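 further: 0% = growth of cultures given vehicle only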; conditions: S. cerevisiae sgs1 mgt1 strain, active compounds read high
How it was run: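 Yeast cells carrying a defined DNA-repair defect were exposed to test compounds. Growth inhibition was measured relative to vehicle-treated controls.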

[4] = NCI Yeast Anticancer Drug Screen. Data for the cln2 rad14 strain (AID 165);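 further: 0% = growth equal to vehicle treated cultures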; conditions: S. cerevisiae cln2 rad14 strain, active compounds read high
How it was run: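 Growth inhibition, relative to vehicle-treated controls, is the read-out. The test organism is a yeast strain with defined genetic alterations, cln2 rad14.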

[5] = NCI Yeast Anticancer Drug Screen. Data for the bub3 strain (AID 167); conditions: S. cerevisiae bub3 mutant strain, active compounds read high
How it was run: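 Screening used yeast with an engineered genetic alteration affecting cell cycle control. Compound-exposed cultures were compared with vehicle cultures, and reduced growth was taken as inhibition.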

[6] = NCI Yeast Anticancer Drug Screen. Data for the mlh1 rad18 strain (AID 175); conditions: S. cerevisiae mlh1 rad18 strain growth inhibition, active compounds read high
How it was run: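 Cells of a genetically altered yeast strain, deficient in DNA damage repair, were treated with compound. Their growth was then compared with that of vehicle-treated cultures to give inhibition.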

[7] = at 5.0 µM (retest, dose inferred, filed as 0.5)
[8] = at 50.0 µM (retest, dose inferred, filed as 5.0)

Measured: growth inhibition

Cc1ccc(C)c([N+](=O)[O-])c1
inactive: [1]; [7] -2% | [1]; [8] 11% | [1]; at 50.0 µM 51.1% | [2]; [7] 1% | [2]; [8] -2% | [2]; at 50.0 µM 17.6% | [3]; [7] -1% | [3]; [8] -2% | [3]; at 50.0 µM 13.8% | [4]; [7] 1% | [4]; [8] 1% | [4]; at 50.0 µM -7.1% | [5]; [7] -1% | [5]; [8] 1% | [5]; at 50.0 µM 6.25% | [6]; [7] 0% | [6]; [8] 12% | [6]; at 50.0 µM 28.2%

O=C(O)CSc1ccc(N=C=S)cc1
active: [1]; [8] 96% | [2]; [8] 91% | [3]; [8] 93% | [5]; [8] 95% | [6]; [8] 98%
inactive: [1]; [7] -5% | [1]; at 50.0 µM -8.1% | [2]; [7] 3% | [2]; at 50.0 µM 8.15% | [3]; [7] 9% | [3]; at 50.0 µM -2.75% | [4]; [7] -9% | [4]; [8] 69% | [4]; at 50.0 µM 4.8% | [5]; [7] -27% | [5]; at 50.0 µM 0.55% | [6]; [7] 37% | [6]; at 50.0 µM -2.35%

CC1CCCN(CC(O)CN2CCCc3ccccc32)C1 (stereo not given)
active: [1]; at 50.0 µM 97.9% | [2]; at 50.0 µM 94.5% | [3]; at 50.0 µM 97.6% | [4]; at 50.0 µM 94.4% | [5]; at 50.0 µM 96% | [6]; at 50.0 µM 97.5%
inactive: [1]; [7] 0% | [1]; [8] 32% | [2]; [7] 8% | [2]; [8] 17% | [3]; [7] 2% | [3]; [8] 25% | [4]; [7] 26% | [4]; [8] 33% | [5]; [7] -7% | [5]; [8] 29% | [6]; [7] 6% | [6]; [8] 40%

CC1=CC(O)(c2nc3ccccc3s2)CC(C)(C)C1 (stereo not given)
inactive: [1]; [7] 3% | [1]; [8] 60% | [1]; at 50.0 µM 69.7% | [2]; [7] 6% | [2]; [8] 61% | [2]; at 50.0 µM 56.1% | [3]; [7] -1% | [3]; [8] 61% | [3]; at 50.0 µM 64.2% | [4]; [7] -2% | [4]; [8] 51% | [4]; at 50.0 µM 47.7% | [5]; [7] 15% | [5]; [8] 31% | [5]; at 50.0 µM 41.4% | [6]; [7] -2% | [6]; [8] 69% | [6]; at 50.0 µM 66.4%

O=C(O)c1cc(-c2ccc3c(c2)Nc2ccccc2S3)nc2ccc(F)cc12
active: [1]; [8] 98% | [1]; at 50.0 µM 99% | [2]; [8] 98% | [2]; at 50.0 µM 99.1% | [3]; [8] 99% | [3]; at 50.0 µM 98.8% | [4]; [8] 97% | [4]; at 50.0 µM 98.7% | [5]; [8] 97% | [5]; at 50.0 µM 98% | [6]; [8] 96% | [6]; at 50.0 µM 98.7%
inactive: [1]; [7] 16% | [2]; [7] -40% | [3]; [7] 12% | [4]; [7] 22% | [5]; [7] 33% | [6]; [7] 18%

Cn1c(=O)c2c(nnc(-c3ccccc3)[n+]2[O-])n(C)c1=O
active: [1]; at 50.0 µM 99.5% | [2]; [8] 97% | [2]; at 50.0 µM 99.7% | [3]; [8] 90% | [3]; at 50.0 µM 99.7% | [4]; at 50.0 µM 99% | [5]; at 50.0 µM 99.6% | [6]; [8] 95% | [6]; at 50.0 µM 99.6%
inactive: [1]; [7] -3% | [1]; [8] 46% | [2]; [7] -1% | [3]; [7] 1% | [4]; [7] 2% | [4]; [8] 43% | [5]; [7] -3% | [5]; [8] 60% | [6]; [7] -6%

O=c1oc(-c2cccc(C(Cl)Cl)c2)ns1
inactive: [1]; [7] 7% | [2]; [7] 5% | [3]; [7] 12% | [4]; [7] 2% | [4]; at 50.0 µM 69% | [5]; [7] 3% | [6]; [7] 13%
active: [1]; [8] 99% | [1]; at 50.0 µM 98.2% | [2]; [8] 100% | [2]; at 50.0 µM 99.1% | [3]; [8] 100% | [3]; at 50.0 µM 99.2% | [4]; [8] 99% | [5]; [8] 99% | [5]; at 50.0 µM 97.7% | [6]; [8] 99% | [6]; at 50.0 µM 99.1%

CCOC(=O)c1cnc2ccc(C3CCCCC3)cc2c1Nc1ccc2c(c1)OCO2
inactive: [1]; [7] -15% | [1]; at 50.0 µM 11.1% | [2]; [7] -4% | [2]; at 50.0 µM -8.35% | [3]; [7] -23% | [3]; at 50.0 µM 5.15% | [4]; [7] -9% | [4]; at 50.0 µM -12.8% | [5]; [7] 3% | [5]; at 50.0 µM -7.25% | [6]; [7] -3% | [6]; at 50.0 µM 25.4%
active: [1]; [8] 91% | [2]; [8] 95% | [3]; [8] 96% | [4]; [8] 92% | [5]; [8] 93% | [6]; [8] 93%

C/C(O)=C(/C=N\C(=S)Nc1ccc(Cl)c(Cl)c1)C(=O)Nc1ccccc1C
inactive: [1]; [7] -11% | [1]; [8] 40% | [1]; at 50.0 µM 67% | [2]; [7] -6% | [2]; [8] 26% | [2]; at 50.0 µM 39.6% | [3]; [7] 1% | [3]; [8] 22% | [4]; [7] -7% | [4]; [8] 34% | [4]; at 50.0 µM -10.2% | [5]; [7] -15% | [5]; [8] 13% | [5]; at 50.0 µM 51.6% | [6]; [7] 11% | [6]; [8] 22% | [6]; at 50.0 µM 57.7%
active: [3]; at 50.0 µM 73.5%

O=C(COC(=O)c1ccc(O)cc1)c1ccc(-c2ccccc2)cc1
inactive: [1]; [7] -16% | [1]; [8] -13% | [1]; at 50.0 µM 21.7% | [2]; [7] -4% | [2]; [8] 11% | [2]; at 50.0 µM 25.4% | [3]; [7] -1% | [3]; [8] 12% | [3]; at 50.0 µM 19.9% | [4]; [7] 22% | [4]; [8] -45% | [4]; at 50.0 µM 28.1% | [5]; [7] 6% | [5]; [8] -20% | [5]; at 50.0 µM 17.6% | [6]; [7] -5% | [6]; [8] 24% | [6]; at 50.0 µM 19.9%
